CCHF vOTU inh-1: CCHFV vOTU protease inhibition | 0.55% of 370,000 active | Pep-AMC fluorescence | AID 651958 | inhibition, % at 11.5 µM
DUSP3 inh: DUSP3 (human) phosphatase inhibition. P51452. recombinant VHR phosphatase, pNPP absorbance. inhibition, % at 13.3 µM. 0.52% of 290,000 active. AID 1654; in the data active = inhibition above about 50%
Target sequence (P51452 whole entry, looked up): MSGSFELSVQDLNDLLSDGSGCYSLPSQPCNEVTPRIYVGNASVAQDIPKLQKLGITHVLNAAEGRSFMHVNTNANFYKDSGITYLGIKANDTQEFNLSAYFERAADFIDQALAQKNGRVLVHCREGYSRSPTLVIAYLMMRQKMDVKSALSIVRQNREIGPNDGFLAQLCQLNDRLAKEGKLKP
PriA SSB inh: blocks PriA binding to SSB C-terminal tail. 0.6% of 430,000 active. AID 1272365. inhibition, % at 33 µM. AlphaScreen SSBct-PriA binding, biotinylated peptide; in the data active = inhibition mostly above about 37%, no sharp cut-off; inactive = mostly below about 20%
3CLpro inhibitor: SARS-CoV 3CLpro protease inhibition | recombinant SARS-CoV 3CLpro, quenched FRET peptide cleavage | 0.14% of 290,000 active | P0C6X7 | inhibition, % at 6 µM; in the data active = inhibition above about 12%
Mtb hypoxia inh: reduces hypoxia-regulated biosensor signal in M. tuberculosis; M. tuberculosis hypoxia-regulated fluorescent reporter, fluorescence; fluorescence inhibition, % (concentration not given with the values); 0.1% of 300,000 active; AID 1159583; in the data active = fluorescence inhibition mostly above about 23%, no sharp cut-off; inactive = mostly below about 17%
CCHF vOTU inh-2: CCHFV vOTU protease inhibition, confirmation. shares compounds with CCHF vOTU inh-1. Recombinant CCHFV vOTU, Pep-AMC fluorescence. inhibition, % at 11.5 µM. 17% of 1,900 active. AID 686976
Hits are given with their value; i = inactive; nt = no result shown. In the library only some 1.3% were active in any assay of this set; here they are far more common. Rule as the data show it, unless noted: active = inhibition above about 30%; inactive = the rest.

SMILES	CCHF vOTU inh-1	DUSP3 inh	PriA SSB inh	3CLpro inhibitor	Mtb hypoxia inh	CCHF vOTU inh-2
O=C1c2ccccc2C(=O)c2[nH]c(=O)[nH]c21	79.3	i	i	i	nt	75.1
Cc1c(Cc2ccc3c(c2)OCO3)sc(NC(=O)/C=C/c2ccc([N+](=O)[O-])s2)c1C#N	nt	nt	i	nt	nt	nt
Cc1[nH][nH]c(=O)c1C(c1c(C)[nH][nH]c1=O)c1cn(Cc2ccccc2Cl)c2ccccc12	66	i	i	i	i	i
O=C(Cc1ccccc1Cl)NCCC(O)c1ccccc1 (stereo not given)	nt	nt	i	nt	nt	nt
CCc1nn(CCCC(=O)NCc2ccccc2Br)c(=O)c2cc3occc3n12	47.3	i	i	i	i	i
CCOC(=O)C1=CCC(c2cc3ccc(OC)cc3n2C(=O)OC(C)(C)C)NC1 (stereo not given)	34	nt	nt	nt	nt	i
O=c1[nH]ncc(N/N=C\c2cccs2)c1Cl	30.0	i	nt	i	nt	i
Cn1ccnc1N1CCN(C(=O)CCCc2ccccc2)CC1	nt	nt	i	nt	nt	nt
O=[N+]([O-])c1ccc(O)c2ncccc12	47	i	133	i	nt	i
Cc1nn(C)c(C)c1S(=O)(=O)N(CCc1cccs1)Cc1ccoc1	nt	nt	i	nt	nt	nt
CCCCS(=O)(=O)Nc1cnc(N2CCCCC2)nc1N(C)C	nt	nt	i	nt	nt	nt
O=C(NCC[C@H](O)C1CC1)Nc1cccs1	nt	nt	i	nt	nt	nt
COC(CNC(=O)c1ccc2c3c(onc13)-c1ccccc1C2=O)OC	78.1	i	i	i	i	47.8
CC[C@@](CNC(=O)COc1ccccc1C)(OC)c1ccccc1	nt	nt	i	nt	nt	nt
COc1ccc(NC(=O)CSc2n[nH]c(=O)c3cc(-c4ccc(F)cc4)nn23)c(OC)c1	nt	nt	i	nt	nt	nt
Cc1ccc(S(=O)(=O)CCC(=O)NCCN2C(=O)S/C(=C\c3ccccc3)C2=O)cc1	40.2	i	i	i	i	i
CCc1ccc(C(C(=O)NC2CCCCC2)N(C(=O)c2ccccn2)c2cccnc2)cc1 (stereo not given)	nt	i	nt	i	i	nt
O=C(c1ccc2c(c1)OCO2)N1CC(n2cc(-c3ccccc3)nn2)C1	nt	nt	i	nt	nt	nt
Cc1cc(C)c2ccc(Cl)nc2n1	nt	nt	i	nt	nt	nt
COC(=O)c1c(NC(=O)c2ccco2)sc(C(=O)N(C)C)c1C	32	i	i	i	i	i
COc1ccc(C(CNC(=O)C(=O)NC2CCCCC2)N2CCN(C)CC2)cc1 (stereo not given)	32	nt	i	nt	i	i
Nc1nc(-c2ccccc2)nc2sc3c(c12)CCCC3	30	i	i	i	i	i
CCOC(=O)c1c(NC(=O)/C=C/C(=O)O)sc(C)c1-c1ccc(C(C)(C)C)cc1	45	i	i	i	i	i
O=C1C=C(O)c2cccc(O)c2C1=O	94.2	i	i	nt	nt	i
CC1=NNC(=O)C1CCC(=O)N/N=C(/C)c1ccc([N+](=O)[O-])cc1 (stereo not given)	30	i	nt	i	nt	i
SMILES	CCHF vOTU inh-1	DUSP3 inh	PriA SSB inh	3CLpro inhibitor	Mtb hypoxia inh	CCHF vOTU inh-2
CSc1ccc(-c2sc(Nc3ccccc3)n[n+]2-c2ccccc2)cc1	nt	i	i	i	nt	nt
Cc1ccccc1S(=O)(=O)N1C(c2ccc(Cl)cc2)CC=C(C(=O)O)C1c1ccccc1 (stereo not given)	nt	nt	nt	nt	i	nt
CC1=C(C(=O)N(C)C)CC(CC(=O)NC(c2ccccc2)c2ccccc2)C(=O)N1Cc1ccc(F)cc1 (stereo not given)	34.4	nt	nt	nt	nt	i
CC1=C(C(=O)N(C(C)C)C(C)C)CC(CC(=O)NCC2CCCCC2)C(=O)N1Cc1ccc(C(C)(C)C)cc1 (stereo not given)	37.5	nt	nt	nt	nt	i
COc1ccc(Cl)cc1NC(=O)CSc1nccn1-c1ccc(F)cc1	nt	nt	i	nt	nt	nt
O=C(NCc1cccs1)C(=O)NCC(c1ccc2c(c1)OCO2)N1CCN(c2ccccc2)CC1 (stereo not given)	nt	nt	i	nt	nt	nt
Cc1csc(NC(=O)C2CC(=O)N(c3ccc4c(c3)OCCO4)C2)n1 (stereo not given)	i	nt	i	nt	i	nt
Cc1[nH]n(-c2ccccc2)c(=O)c1C(c1ccc(C(=O)O)cc1)c1c(C)[nH]n(-c2ccccc2)c1=O	71	i	i	i	i	i
COc1ccccc1/C=C1/C(=O)N(c2ccccc2)N=C1C	71.1	i	i	i	nt	i
Cc1ccc(-c2cn3cccc(C)c3n2)cc1N	nt	nt	i	nt	nt	nt
O=C(Nc1ncc([N+](=O)[O-])s1)C1CCN(S(=O)(=O)c2cnc[nH]2)CC1	31	i	i	i	i	i
C=CCN1C=CC(=C/C=C(/C#N)C(=O)OCC)C=C1	38	i	i	i	nt	30
Cc1ccc([C@@H]2CC=C(C(=O)O)[C@H](c3ccc(Cl)cc3)N2S(=O)(=O)c2ccccc2C)cc1	33	nt	i	nt	i	i
CCN(CC)CCCN1C(=O)C(=O)/C(=C(/O)c2ccccc2)C1c1cc(OC)ccc1OC (stereo not given)	54	i	nt	nt	nt	i
CN(C)c1ccc(-c2ccnc3c2CC(C)(C(=O)Nc2cccc(OC(F)(F)F)c2)O3)cc1 (stereo not given)	i	nt	nt	nt	nt	nt
CCN(CC)S(=O)(=O)c1ccc(C(=O)NCCOc2cc(C)cc(C)c2)cc1	nt	nt	i	nt	nt	nt
O=C(CNS(=O)(=O)c1ccc(Br)cc1)N1CCN(Cc2ccccc2)CC1	i	i	i	i	nt	nt
CCCCCN(C(=O)CCc1cn(CCCCC)c2ccccc12)c1ccc(Oc2cccnc2)cc1	i	nt	nt	nt	nt	nt
Clc1c2ccccc2cc2cccnc12	nt	nt	i	nt	nt	nt
CC(=NNC(=O)CCC1C(=O)NN=C1C)c1ccc([N+](=O)[O-])cc1 (stereo not given)	nt	nt	i	nt	i	nt
COc1ccc(CNC(=O)N2CCSC(c3ccccc3C)CC2)cc1OC (stereo not given)	nt	nt	i	nt	nt	nt
Cc1cccc(NC(=S)N/N=C/c2ccc([N+](=O)[O-])s2)c1	35	i	nt	i	nt	i
COC(=O)[C@]12CCCCC=C1N(CCC1=CCCCC1)C(=O)[C@H](CC(=O)NCCC(C)C)C2	44	nt	nt	nt	nt	i
Cc1nnc(N/N=C/c2ccc(O)c([N+](=O)[O-])c2)[nH]c1=O	32	i	nt	i	nt	i
CN(C)S(=O)(=O)N1CCCN(S(=O)(=O)N(C)C)CC1	44	i	i	i	i	i
O=C(Cc1csc(Nc2ccc(Cl)cn2)n1)N1CCN(c2ccc(C(F)(F)F)cn2)CC1	nt	nt	i	nt	nt	nt
